# Assay results published in paper PMC4336329 (PLoS ONE, 2015).
# Out of some 310,000 compounds screened, about 14,000 (4.5%) showed an effect of 50% or more. Effects have a minus sign here. What follows is part of a selection rich in strong results, with near analogues and random picks from the rest.
# Target: human ether-à-go-go-related gene (hERG) potassium channel (human, UniProt Q12809)
# Assay: primary screen, population patch clamp on CHO cells stably expressing hERG; higher = less effect of the substance
# 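Note: peak tail current of the secondary pulse compared with the same well before compound.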
# human ether-à-go-go-related gene (hERG) potassium channel, sequence (Q12809 whole entry, looked up): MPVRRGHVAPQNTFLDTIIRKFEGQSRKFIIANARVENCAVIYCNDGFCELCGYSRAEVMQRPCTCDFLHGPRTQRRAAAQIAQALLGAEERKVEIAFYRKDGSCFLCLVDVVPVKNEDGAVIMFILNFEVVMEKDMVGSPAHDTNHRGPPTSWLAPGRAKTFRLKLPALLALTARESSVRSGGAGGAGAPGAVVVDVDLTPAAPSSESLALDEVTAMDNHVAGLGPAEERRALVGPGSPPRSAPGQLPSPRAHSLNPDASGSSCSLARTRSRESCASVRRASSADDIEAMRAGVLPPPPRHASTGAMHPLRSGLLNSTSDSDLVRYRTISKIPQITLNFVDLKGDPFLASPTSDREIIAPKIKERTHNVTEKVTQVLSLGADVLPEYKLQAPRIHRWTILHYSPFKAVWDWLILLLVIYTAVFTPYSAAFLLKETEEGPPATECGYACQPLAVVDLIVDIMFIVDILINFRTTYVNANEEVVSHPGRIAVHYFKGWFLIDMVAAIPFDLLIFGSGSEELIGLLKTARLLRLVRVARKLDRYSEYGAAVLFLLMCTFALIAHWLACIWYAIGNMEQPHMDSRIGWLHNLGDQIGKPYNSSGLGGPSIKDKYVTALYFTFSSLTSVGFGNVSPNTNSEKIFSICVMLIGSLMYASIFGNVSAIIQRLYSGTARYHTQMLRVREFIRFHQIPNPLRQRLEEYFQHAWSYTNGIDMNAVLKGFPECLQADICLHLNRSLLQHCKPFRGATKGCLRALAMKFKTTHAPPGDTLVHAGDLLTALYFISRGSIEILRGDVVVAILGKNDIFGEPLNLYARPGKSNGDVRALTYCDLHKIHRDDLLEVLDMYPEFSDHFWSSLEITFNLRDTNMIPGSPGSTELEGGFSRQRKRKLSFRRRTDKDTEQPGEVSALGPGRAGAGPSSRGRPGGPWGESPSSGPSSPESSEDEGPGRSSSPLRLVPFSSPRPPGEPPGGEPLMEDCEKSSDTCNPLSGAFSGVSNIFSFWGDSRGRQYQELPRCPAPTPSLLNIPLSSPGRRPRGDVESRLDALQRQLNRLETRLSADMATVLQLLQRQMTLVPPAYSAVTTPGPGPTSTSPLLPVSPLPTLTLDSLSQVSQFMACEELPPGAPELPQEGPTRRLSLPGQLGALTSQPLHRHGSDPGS
row,Structure (SMILES),"hERG current change (%, negative = inhibition) at 10uM [%]"
1,Cc1ccc(-n2nc(C)c3c(C)c(CCC(=O)Nc4ccc(CN5CCCC5)cc4)c(C)nc32)cc1,-60.2
2,O=C(CNCC1CCCO1)Nc1ccccc1N1CCCCCC1.O=C(O)C(=O)O (stereo not drawn),-6.51
3,CN(C)CCNC(=O)/C(=C/c1ccc(-c2cccc(Cl)c2)o1)NC(=O)c1ccccc1,-72
4,Cc1cc(C)cc(NC(=S)NC2CC3CCCC(C2)N3C2CCCC2)c1 (stereo not drawn),-77.5
5,COc1ccc(C(=O)COc2ccc3ccc(=O)oc3c2)cc1,-3.32
6,CCCCN(CC)CCNC(=O)Cn1cc2c(n1)-c1c(oc(C(=O)N3CCCC3)c1C)CC2,-27.9
7,CC(=O)OCCNc1cc(Sc2nc3ccccc3[nH]2)c2nonc2c1[N+](=O)[O-],-12.1
8,Cn1c(=O)c2c(nc(SCC(=O)NCc3ccc4c(c3)OCO4)n2Cc2ccc(Cl)cc2)n(C)c1=O,-50.6
9,Cc1ccc(OCCn2cccc2/C=C2/C(=O)NC(=O)N(Cc3ccco3)C2=O)cc1,-0.631
10,COCCn1c(N)c(N(Cc2ccccc2)C(=O)c2ccc3ccccc3c2)c(=O)[nH]c1=O,7.55
11,CN(Cc1ccc(-n2cccn2)cc1)Cc1nc(-c2cnccn2)no1,-58.2
12,COc1ccc(CCN(C)C2CCCN(S(=O)(=O)C(C)C)C2)cc1OC (stereo not drawn),-20.2
13,CC12CCC(C(=O)Nc3cccc(Cl)c3Cl)([C@H](Br)C1=O)C2(C)C (stereo partly drawn),-39.6
14,CCOC(=O)N1CCN(S(=O)(=O)c2ccc(C(=O)N(CCN(C)C)c3nc4ccc(CC)cc4s3)cc2)CC1.Cl,-51.9
15,O=C(Nc1ccncc1)c1cccc(S(=O)(=O)N2CCOCC2)c1,-58.4
16,Cc1ccc(C(C(=O)NC2CCCC2)N(C(=O)c2csnn2)C2CCCC2)o1 (stereo not drawn),-4.91
17,O=C(N/N=C/c1c(O)ccc2ccccc12)Nc1ccccc1,16.3
18,O=C(CCC(=O)N1CCCC1)Nc1ccc([N+](=O)[O-])cc1,-1.25
19,S=C(NCc1ccccn1)Nc1ccccc1,16.3
20,O=C(C(=O)N1CCN(Cc2ccc3c(c2)OCO3)CC1)c1c[nH]c2ccccc12,-11.6
21,Cc1ccc(C(CNC(=O)c2ccco2)N2CCN(C)CC2)cc1 (stereo not drawn),-11.1
22,c1ccc2c(c1)ncn2-c1ncnc2sc3c(c12)CCCC3,-27.2
23,Cc1ccc(S(=O)(=O)/N=C(/c2ccccc2)N(C)C)c(C)c1,12.7

row,Structure (SMILES),"hERG current change (%, negative = inhibition) at 10uM [%]"
1,CCc1cc2c(=O)nc3n(c2s1)Cc1ccccc1/C3=C(/O)c1ccc(F)cc1,-3.7
2,CCCCn1c(N)c(N(CC)C(=O)c2cccc(OCc3ccccc3)c2)c(=O)[nH]c1=O,-9.67
3,CC(=O)Nc1ccc(C2CN(C)CC2C(=O)c2ccc(Cl)cc2)cc1 (stereo not drawn),-31.8
4,Cc1ccc(/C=C(\C#N)C(=O)NCc2ccco2)o1,3.84
5,Cc1ccc(S(=O)(=O)NC23CC4CC(CC(C4)C2)C3)cc1,3.97
6,CCCCNC(=O)CC1N=C2c3ccccc3N=C(SCC(=O)Nc3ccccc3C)N2C1=O (stereo not drawn),-0.929
7,CCN1CCN(c2ccc(S(=O)(=O)N3CCCCC3)cc2NC(=O)c2cccc(F)c2)CC1,-34.6
8,O=C(CN1C(=O)C2CC=CCC2C1=O)Nc1ccc(S(=O)(=O)NC2=NCCCCC2)cc1 (stereo not drawn),1.02
9,CCOC(=O)C1CCN(S(=O)(=O)c2ccc3c4c2CC(=O)N4CC(C)S3)CC1 (stereo not drawn),-57.1
10,CN(C)S(=O)(=O)c1ccc(C(=O)OCC(=O)Nc2ccccc2OC(F)F)cc1,-5.82
11,CCOC(=O)C1CCCN(CC(O)COc2cccc(C)c2)C1.Cl (stereo not drawn),-23.7
12,O=C(COC(=O)c1ccc(Sc2ccccc2)c([N+](=O)[O-])c1)NC1CCS(=O)(=O)C1 (stereo not drawn),-83.3
13,Cc1oc(-c2ccccc2)nc1CN1C(=O)C(C)N=C(c2ccccc2F)c2cc(Cl)ccc21 (stereo not drawn),-5.78
14,N#Cc1nc(COc2ccc(F)cc2)oc1NCCN1CCOCC1,-12.9
15,COc1ccc(C(=O)Nc2cc(Cl)ccc2-n2cncn2)c(OC)c1OC,-14.4
16,Cc1ccc(/C=N/N2CCN(Cc3cccc4ccccc34)CC2)s1,-3.05
17,CC(=O)c1cccc(NC(=O)C(C)N2CCc3ccccc3C2)c1 (stereo not drawn),4.43
18,COc1cc(/C=N/NC(=O)C2CCN(CC(O)COCc3ccccc3)CC2)cc(OC)c1OC (stereo not drawn),-71.7
19,COc1ccc(-n2cnnc2SCC(=O)c2cc(C)n(Cc3cccs3)c2C)cc1,-73.5
20,COc1cc(CN2CCN(c3cccc(C)c3C)CC2)cc([N+](=O)[O-])c1O,23.5
21,CCn1ccnc1CN1CCCC(C(=O)c2ccc3c4c(cccc24)CC3)C1 (stereo not drawn),-77.4
22,CCOC(=O)C1=CC[C@H]2c3c(c4ccccc4n3C)C(=O)C1N2S(=O)(=O)c1ccc(C)cc1,-4.05
23,COCCn1c(C)cc2c(c1=O)C(c1ccco1)C(C#N)=C(N)O2 (stereo not drawn),12.7

row,Structure (SMILES),"hERG current change (%, negative = inhibition) at 10uM [%]"
1,Cc1onc(-c2ccccc2)c1C(=O)NCC(O)c1ccccc1 (stereo not drawn),5
2,O=C(CNCc1ccccn1)Nc1cc(C(F)(F)F)ccc1N1CCOCC1.O=C(O)C(=O)O,-57.5
3,Cc1cccc(N2CCN(C(=O)Cn3nc(Cc4ccncc4)c4ccccc4c3=O)CC2)c1C,-61.3
4,COc1cc(OC)cc(C(=O)N[C@H](C(=O)OCC(=O)Nc2ccc(F)c(F)c2)C(C)C)c1,-8.85
5,O=C(N/N=C/c1cn(-c2ccccc2)nc1-c1cccnc1)c1cccnc1,-50.3
6,CC1=C(/C=C/c2ccccc2)CCN(C)C1.Cl,-24.6
7,CC(=O)N1CCN(c2ccc(C(N)=O)cc2[N+](=O)[O-])CC1,8.73
8,CCN(CC)CCNC(=S)Nc1ccc2nc(N3CCN(CC)CC3)cc(C)c2c1,11.2
9,O=C(c1cccc([N+](=O)[O-])c1)N1CCN(S(=O)(=O)N2CCCCC2)CC1,-15.2
10,O=C(NCc1ccc(N2CCCC2=O)cc1)c1cccc(Cl)c1,1.27
11,Cl.O=C(Nc1ccc(C(=O)OC[C@@H]2CCCN3CCCC[C@H]23)cc1)c1cccc(Br)c1,-69.3
12,COc1ccc2c(c1)CCCN2C(N)=O,17.4
13,CC1CCN(CCOCCOc2ccc(Br)cc2Cl)CC1.O=C(O)C(=O)O,-75.5
14,O=C(Nc1ccccc1N1CCOCC1)c1ccc(Br)o1,1.26
15,O=S(=O)(NCCN1CCCC1)c1ccc(Br)cc1,-8.08
16,CC(=O)c1c(O)cc(C)n(Nc2nc(C)cc(C)n2)c1=O,1.83
17,c1ccc(COc2ccccc2CNC2CCCC2)cc1,-39.7
18,COc1cccc(CN2CCNC(=O)C2CC(=O)NCCc2ccccn2)c1 (stereo not drawn),9.8
19,CCOc1ccc(NC(=O)c2ccc(NC(=S)NC3CCCCC3)cc2)cc1,20.9
20,Cc1ccccc1CC(=O)NCC1CCCCC1,1.34
21,Cn1c(=O)cc(SCC(=O)N2CCN(C(=O)c3ccco3)CC2)c2ccccc21,-27.4
22,Cc1cc(C)cc(-n2ncc3c2CCCC3NC(=O)CCN2Cc3ccccc3C2=O)c1 (stereo not drawn),-54.3
23,Cc1ccc2c(c1)C1CN(C)CCC1N2C(=O)Cc1cccs1.Cl (stereo not drawn),-46.9

row,Structure (SMILES),"hERG current change (%, negative = inhibition) at 10uM [%]"
1,Nc1nnc(SCCCC(=O)c2ccc(Br)cc2)s1,26.5
2,O=C(C1=C[C@@H](c2ccc(Br)cc2)C[C@@H](OCCCCO)O1)N1CCOCC1,-15.7
3,Cc1cc(C)n(C(=O)C2CCCN2S(=O)(=O)c2ccc(Cl)cc2)n1 (stereo not drawn),-7.48
4,O=C(CN1CCN(S(=O)(=O)c2ccc(Br)cc2)CC1)N/N=C/c1ccco1,-56.9
5,Cn1c(CN2CCCCC2)nc2cc(NS(=O)(=O)c3ccc(Cl)cc3)ccc21,-62.5
6,COc1ccc(CNC2CCN(Cc3ccccc3)CC2)cc1,-54.2
7,Cc1ccc(S(=O)(=O)N2CCN(C(=O)n3ccnc3)CC2)cc1,-5.76
8,C[C@H]1CN=C(Nc2ccccc2)N1CC1CCC1,-0.391
9,CCOC(=O)CN1C(=O)COc2ccc(Cl)cc21,19.2
10,COc1ccccc1N=Nc1c(O)[nH]c2ccc(Br)cc12,14.2
11,COc1ccc(NC2CCCN(C(=O)C3(C)CCCCC3)C2)cc1OC (stereo not drawn),11.3
12,Cc1cc(Cl)c(S(=O)(=O)N(C)C)cc1OCC(N)=O,10.5
13,Cc1ccc(CN2CCN(C/C(Cl)=C/c3ccccc3)CC2CCO)o1 (stereo not drawn),-45.2
14,CCCCCCCN1C(Nc2ccccc2)=NC[C@@H]1C,-68
15,COc1cccc(N2CCN(CC(=O)Nc3ccccc3C(=O)NCc3ccccc3)CC2)c1,-60.9
16,CCN(CC)C(=O)C1CCCN(Cc2sccc2C)C1 (stereo not drawn),11.6
17,O=C(O)C(=O)O.c1ccc(CNC2=NCCCC2)cc1,1.76
18,CCCC(=O)NCCc1nc2ccccc2n1CCC,1.27
19,Cc1ccc(OCC(=O)NCCNC(=O)c2ccncc2)cc1C,15.9
20,CCN1CCN(c2ncnc3scc(-c4ccc(C)cc4)c23)CC1,-22.5
21,Cc1cc(C)cc(-c2nnc(SCc3ccc(C(=O)O)cc3)o2)c1,-74
